Experimental findings from PubChem BioAssay (EPA / NIEHS) are described below.

Activity calls are given as the source filed them. The calls were made as follows: active = hit-call score of the fitted dose curve at least 0.9, where 1 is the maximum; inactive = score below 0.9.

Assay [1] can be described thus: APR_HepG2_CellCycleArrest_24hr: Apredica 24-hour HepG2 Assay for Cell Cycle Arrest (AID 2282905).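 Also: cell cycle arrest scored as ratio of 2N to 4N nuclear DNA content.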 The following applies: imaging, actives raise or lower the signal. A digest of the protocol:
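Step one: dose HepG2 with test compounds, 0.39–200 uM, 0.5% DMSO, 24 hr. Step two: fix, permeabilize, stain nuclei with Hoechst 33342. Step three: image six fields per well at 20x, quantify DNA content, fit bidirectionally relative to DMSO.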

The nature of assay [2]: APR_HepG2_NuclearSize_24hr: Apredica 24-hour HepG2 Assay for Nuclear Size (AID 2282907). The following applies: high-content imaging, actives raise or lower the signal. A digest of the protocol: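 After fixation and permeabilization, 24-hr-treated HepG2 cells were stained with Hoechst 33342 and imaged on an ArrayScan (20x). Doses spanned 0.39–200 uM in duplicate. Nuclear diameter changes in either direction were fitted relative to 0.5% DMSO controls.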

A short description of assay [3]: APR_HepG2_CellLoss_24hr: Apredica 24-hour HepG2 Assay for Cell Loss (AID 2282908).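 As to AC50: fit in both directions so a hit may be cell loss or gain.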 The following applies: high-content imaging. In a few lines: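 Duplicate wells received compound at ten concentrations (0.39–200 uM; final DMSO 0.5% v/v). After fixation with formaldehyde, nuclei stained with Hoechst 33342 were imaged at 20x. Loss or gain of cell count was fitted relative to DMSO controls.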

Assay [4] in a line: APR_HepG2_MicrotubuleCSK_24hr: Apredica 24-hour HepG2 Assay for Microtubule CSK Stabilty (AID 2282909). The following applies: HepG2 microtubule cytoskeleton imaging, actives raise or lower the signal. In a few lines: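 Microtubule stability is scored from tubulin immunofluorescence in fixed HepG2 cells imaged at 20x. Cells receive ten compound concentrations up to 200 uM for 24 h; taxol and DMSO serve as positive and negative controls.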

A short description of assay [5]: APR_HepG2_MitoticArrest_24hr: Apredica 24-hour HepG2 Assay for Mitotic Arrest (AID 2282910). The settings on record: high-content imaging, actives raise or lower the signal. A digest of the protocol:
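Treatment lasted 24 hr in the human HepG2 line at 0.39–200 uM, solvent held at 0.5% DMSO. Fixed cells were stained with Hoechst 33342 and anti-phospho-histone H3, imaged at 20x, and analysed by gain- or loss-of-signal fitting against DMSO.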

Assay [6] can be described thus: APR_HepG2_MitoMembPot_24hr: Apredica 24-hour HepG2 Assay for Mitochondrial Membrane Potential (AID 2282911). The settings on record: imaging, actives raise or lower the signal. In a few lines: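 Mitochondrial membrane potential imaged via MitoTracker Red CMXRos (250 nM, 30 min pre-fixation) in fixed HepG2 cells with Hoechst nuclear identification. Ten concentrations 0.39–200 uM, 24 h treatment, 0.5% DMSO; CCCP as positive control.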

Assay [7] can be described thus: APR_HepG2_MitoMass_24hr: Apredica 24-hour HepG2 Assay for Mitochondrial Mass (AID 2282912). The following applies: high-content imaging, actives raise or lower the signal. In a few lines: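 Readout: fluorescence of MitoTracker Red CMXRos (250 nM, added 30 min pre-fixation) in fixed HepG2 cells imaged by HCS. Exposure lasted 24 hr at 0.39–200 uM; increases and decreases were both fitted relative to DMSO.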

Assay [8] can be described thus: APR_HepG2_p53Act_24hr: Apredica 24-hour HepG2 Assay for p53 Activation (AID 2282913).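 Also: p53 protein immunofluorescence averaged per cell in HepG2 with Hoechst nuclei.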 The following applies: high-content imaging, actives raise or lower the signal. A digest of the protocol: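 Fluorescence imaging of formaldehyde-fixed HepG2 cells labelled for p53 and with Hoechst, 24 h after dosing (0.39–200 uM, duplicate wells, 0.5% v/v DMSO). Signal fitted in both directions relative to DMSO.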

A short description of assay [9]: APR_HepG2_CellCycleArrest_72hr: Apredica 72-hour HepG2 Assay for Cell Cycle Arrest (AID 2282914). The following applies: high-content imaging, actives raise or lower the signal. In a few lines:
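Read-out: nuclear DNA content from Hoechst 33342 high-content imaging (20x, six fields/well) after 3.7% formaldehyde fixation, fitted bidirectionally against DMSO. Treatment was 72 h in HepG2, ten concentrations 0.39–200 uM, duplicate, 0.5% DMSO.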

Assay [10] can be described thus: APR_HepG2_CellLoss_72hr: Apredica 72-hour HepG2 Assay for Cell Loss (AID 2282915). The following applies: high-content imaging. In a few lines:
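HepG2 cells were exposed for 72 hr to compounds at 0.39–200 uM (ten concentrations, duplicate) in 0.5% v/v final DMSO. Nuclei were stained with Hoechst 33342 after 3.7% formaldehyde fixation, imaged at 20x, and counted; fits bidirectional versus DMSO.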

As usually defined, the AC50 is the midpoint of the concentration-response curve, whichever way the signal moves. For `CN(C)C(=O)C1(N2CCCCC2)CCN(CC[C@@]2(c3ccc(Cl)c(Cl)c3)CN(C(=O)c3ccccc3)CCO2)CC1`, the compound was classed as inactive in assay [1] and in assay [6]. The AC50 in [2] was 20.9 µM (active); in [3], 15.7 µM (active); in [4] it was 65.2 µM (active); in assay [5], 13.1 µM (active); in assay [7] it was 7.74 µM (active); in [8] it was 22.9 µM (active). The AC50 in [9] was 67.3 µM (active); in [10], 11.4 µM (active).

Turning to `COc1ccc2cc(S(=O)(=O)N[C@H](CC(=O)N[C@H](Cc3ccc(CN4[C@H](C)CCC[C@@H]4C)cc3)C(=O)N(C)C(C)C)c3ccc4c(c3)OCO4)ccc2c1`, the compound was classed as inactive in assay [1], in assay [6] and in [9]. The AC50 in assay [2] is 28.7 µM (active); in assay [3] it was 39.6 µM (active); in assay [4] it was 7.6 µM (active); in assay [5], 16 µM (active); in assay [7], 12.7 µM (active); in assay [8], 20.4 µM (active). Also, the AC50 in [10] was 25.3 µM (active).

Regarding `Oc1ccc2ccccc2c1`, the outcome in assay [1], in assay [2], in [3], in [4], in assay [5] and in assay [6] was inactive. Besides, the compound was called inactive in assay [7], in [8], in assay [9] and in assay [10].

For the compound `CC(O)CC(C)(C)O` (centres undefined), the outcome in assay [1], in assay [2], in assay [3], in [4], in assay [5] and in [6] was inactive. The result in assay [7], in assay [8] and in assay [9] was inactive. In addition, the AC50 in assay [10] was 70.6 µM (active).

Regarding `Cc1ncc(CO)c(CO)c1O`, the outcome in assay [1], in assay [2], in [3], in assay [4], in assay [5] and in assay [6] was inactive. Moreover, the result in assay [7], in assay [8] and in assay [10] was inactive.

For `CC1=CC(=O)/C(=C(/C)O)C(=O)O1`, the outcome in assay [1], in [2], in [3], in assay [4], in assay [5] and in assay [6] was inactive. Also, the compound was called inactive in assay [7], in assay [8], in assay [9] and in assay [10].

As for `CCCCCCCCOc1ccc(C(=O)c2ccccc2)c(O)c1`, the AC50 in assay [1] was 103 µM (active); in assay [9], 164 µM (active); in assay [10], 91.6 µM (active). The call in [2], in assay [3], in assay [4], in assay [5], in [6] and in assay [7] was inactive. Also, the result in [8] was inactive.

With `CCCCCCCCCCCCO`, the outcome in assay [1], in assay [2], in assay [3], in assay [4], in [5] and in assay [6] was inactive. Further, the call in assay [7], in assay [8], in assay [9] and in assay [10] was inactive.

As to `COc1cc(C(=O)NC2CCN(C)CC2)ccc1Nc1ncc2c(n1)N(C1CCCC1)CC(F)(F)C(=O)N2C`, the outcome in assay [1], in assay [2], in assay [3], in assay [4], in [5] and in assay [6] was inactive. In addition, the compound was called inactive in [7], in assay [8], in assay [9] and in [10].

Turning to `O=CCCCC=O`, the call in [1], in [2], in assay [3], in assay [4], in assay [5] and in assay [6] was inactive. Besides, the compound was called inactive in assay [7], in [8], in assay [9] and in [10].

Turning to `CN(C[C@@H](CC[N+]12CCC(C3CCCCC3)(CC1)CC2)c1ccc(Cl)c(Cl)c1)C(=O)c1cc(C(F)(F)F)cc(C(F)(F)F)c1`, the call in assay [1], in assay [2] and in assay [9] was inactive. The AC50 in assay [3] is 13.1 µM (active); in assay [4], 34.3 µM (active); in assay [5], 33.4 µM (active); in assay [6], 1.27 µM (active); in assay [7], 100 µM (active); in [8] it was 18.3 µM (active). The AC50 in assay [10] was 24.9 µM (active).

Turning to `CCN(CC)C(=O)c1cc(S(=O)(=O)Cc2ccccc2)c(N2CCC(c3ccccc3)CC2)cc1N(CC)CCN(C)C`, the half-maximal activity concentration (AC50) in assay [1] is 75.9 µM (active); in assay [3], 5.48 µM (active); in assay [4], 11.1 µM (active); in assay [5], 1.59 µM (active); in assay [7], 23.1 µM (active); in [8], 18.6 µM (active). The AC50 was 3.21 µM (active) in [9] and 2.54 µM (active) in assay [10]. Moreover, the compound was called inactive in assay [2] and in assay [6].

As for `CCCCCCCCOC(=O)c1cc(O)c(O)c(O)c1`, the AC50 is 14.8 µM (active) in [1]; 90 µM (active) in assay [3]; 171 µM (active) in assay [4]; 50.8 µM (active) in assay [5]; 13.5 µM (active) in [6]; 43.3 µM (active) in assay [8]. The AC50 in [9] is 8.95 µM (active); in assay [10], 63.2 µM (active). The call in [2] and in assay [7] was inactive.

As to `CN(C)c1ccc(C(=C2C=CC(=[N+](C)C)C=C2)c2ccc(N(C)C)cc2)cc1`, the AC50 in [1] is 0.747 µM (active); in [3] it was 6.05 µM (active); in [4], 22 µM (active); in [5], 4.66 µM (active); in assay [6], 27.3 µM (active); in [8], 2.93 µM (active). Moreover, the AC50 in [9] is 0.407 µM (active); in [10] it was 3.23 µM (active). For the same compound, the result in assay [2] and in [7] was inactive.

With `CCCCOC(=O)c1ccc(O)cc1`, the result in assay [1], in assay [2], in assay [3], in [4], in assay [5] and in [6] was inactive. Further, the call in [7], in [8], in [9] and in assay [10] was inactive.

As for `O=C(OCCCCCCOC(=O)c1ccccc1)c1ccccc1`, the compound was classed as inactive in assay [1], in [2], in assay [3], in [4], in [5] and in assay [6]. The compound was classed as inactive in [7], in assay [8], in assay [9] and in assay [10].

With `CCCCCc1ccc(N)cc1`, the compound was classed as inactive in assay [1], in assay [2], in assay [3], in assay [4], in assay [5] and in [6]. The compound was classed as inactive in assay [7], in assay [8], in assay [9] and in [10].

As for `CCCCOC(=O)CC(CC(=O)OCCCC)(OC(C)=O)C(=O)OCCCC`, the outcome in assay [1], in assay [2], in assay [4], in [5], in assay [7] and in assay [9] was inactive. In addition, the AC50 was 27.7 µM (active) in [3], 70.8 µM (active) in assay [6], 53.9 µM (active) in assay [8] and 42.5 µM (active) in assay [10].
